We go through five compounds from ChEMBL document CHEMBL3433997, “St. Jude Leishmania screening dataset” (2016).

Structures are written as SMILES.

Common to all, as to assay type: functional
Test [1] deals with Solute carrier family 2, facilitated glucose transporter member 1 (Homo sapiens) (UniProt P11166). Kind of test: ST_JUDE_LEISH: Cytotoxicity at 2uM final concentration against transgenic Leishmania Mexicana promastigotes LmGLUT1 that are glucose transport deficient and complemented with the human glucose transporter GLUT1. Activity is measured by DNA content using SYBR green in vitro.

Test [2] addresses Hexose transporter 1 (Plasmodium falciparum) (UniProt O97467). Kind of test: ST_JUDE_LEISH: Cytotoxicity at 2uM final concentration against transgenic Leishmania Mexicana promastigotes LmPfHT that are glucose transport deficient and complemented with the Plasmodium falciparum hexose transporter. Activity is measured by DNA content using SYBR green in vitro.
Test [3] deals with Glucose transporter (Leishmania mexicana) (UniProt O61059). Nature of the test: ST_JUDE_LEISH: Cytotoxicity at 2uM final concentration against transgenic Leishmania Mexicana promastigotes LmGT2 that are glucose transport deficient and complemented with the L. Mexicana glucose transporter 2. Activity is measured by DNA content using SYBR green in vitro.

Chain of Solute carrier family 2, facilitated glucose transporter member 1 (Homo sapiens) (P11166 whole entry): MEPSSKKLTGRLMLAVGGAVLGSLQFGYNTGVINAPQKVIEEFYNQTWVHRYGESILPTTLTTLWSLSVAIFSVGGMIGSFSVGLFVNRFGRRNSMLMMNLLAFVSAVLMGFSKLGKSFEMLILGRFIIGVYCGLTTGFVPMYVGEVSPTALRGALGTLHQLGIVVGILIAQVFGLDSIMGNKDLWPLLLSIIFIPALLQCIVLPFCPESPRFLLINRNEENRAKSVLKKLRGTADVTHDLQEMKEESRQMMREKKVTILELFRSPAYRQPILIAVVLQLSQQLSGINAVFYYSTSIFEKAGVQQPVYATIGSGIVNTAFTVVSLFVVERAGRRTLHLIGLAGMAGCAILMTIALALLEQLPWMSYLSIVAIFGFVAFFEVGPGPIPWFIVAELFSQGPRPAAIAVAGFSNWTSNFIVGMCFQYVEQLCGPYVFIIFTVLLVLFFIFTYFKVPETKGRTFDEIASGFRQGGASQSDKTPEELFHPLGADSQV

As a reminder, the inhibition is the drop in the measured response relative to a control, in per cent. `Cc1ccc(Cn2c(N3CCC(C(=O)NCc4cccs4)CC3)nc3ccccc32)cc1`: the inhibition in test [1] was 1.76%; in test [2], 2.67%; in test [3] it was 7.85%.
For `Cc1cccc(NC(=S)NC2CCN(CCCCCNC(=O)/C=C/c3ccc(Cl)c(Cl)c3)CC2)c1`, the results for the inhibition in test [1], in test [2] and in test [3] were 0.27%, 1.13% and 0.99%, respectively.
In the case of `CCN(CC)c1ccc(C=CC(=O)NCCN2CCC(N(C)C3CCCCC3C)CC2)cc1` (stereo not given), the inhibition in test [1] is -2.14%; in test [2], -0.93%; in test [3] it was -0.02%.
With `COc1cc2c(cc1OC)C(C(=O)Nc1cc(OC)c(OC)c(OC)c1)C(c1ccc(SC)cc1)N(C)C2=O` (stereo not given), the inhibition in test [1] was determined as 1.51%; in test [2], 0.98%; in test [3] it was 2.73%.
For `COc1ccc(C(=O)Nc2ccc3nc(N4CCCCC4)cc(C)c3c2)cc1OC`, in that order: 1.54%, -0.36% and 0.56%.
